BJeLR lethal: MLPCN primary cell-based screen for lethality selective to Ras in HRASV12 cells; 0.17% of 300,000 active; BJeLR (HRASV12) viability, CellTiter-Glo ATP luminescence, 48 h; inhibition, % (concentration not given with the values); in the data active = inhibition above about 50%
PrP UTR inh: inhibition of PrP 5' UTR reporter expression; cell-based PrP 5' UTR mRNA reporter, plate reader; inhibition, % (concentration not given with the values); 0.35% of 340,000 active; AID 488862, 2010; in the data active = inhibition above about 52%; also: 0 = median of the neutral control wells
PrPC surface inh: inhibitors of human cell surface prion protein PrPC, primary screen, cell-based, TR-FRET; TR-FRET read-out; inhibition, % at 13.8 µM; Major prion protein (Homo sapiens), P04156; 0.43% of 370,000 active; in the data active = inhibition above about 24%; also: 0% = median of the test wells and 100% = reference compound wells
PriA SSB inh: inhibitors of Klebsiella pneumoniae PriA binding to SSB C-terminal tail, primary screen, biochemical, AlphaScreen; PriA–SSB C-terminal tail interaction (Klebsiella pneumoniae); AlphaScreen SSBct-PriA binding, biotinylated peptide; 0.6% of 430,000 active; inhibition, % at 33 µM; AID 1272365, 2023; in the data active = inhibition mostly above about 37%, no sharp cut-off; inactive = mostly below about 20%;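 also: plate controls were negative control peptide for no effect and reference peptide for full effect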
3CLpro inhibitor: SARS-CoV 3CLpro protease inhibitors, primary screen, biochemical, quenched FRET. Replicase polyprotein 1ab (Severe acute respiratory syndrome coronavirus), P0C6X7. AID 1706, 2009. 0.14% of 290,000 active. inhibition, % at 6 µM. recombinant SARS-CoV 3CLpro, quenched FRET peptide cleavage; in the data active = inhibition above about 12%
PrPC confirm: confirmation of inhibitors of cell surface human prion protein, confirmation, cell-based, TR-FRET; shares compounds with PrPC surface inh; inhibition, % at 13.8 µM; 65% of 1,500 active; cell surface PrPC level; in the data active = inhibition above about 25%
LD9 cytotox: cytotoxicity in LD9 cells, cytotoxicity control for cell surface PrPc inhibitor project, cell-based, luminescence, high throughput. inhibition, % at 13.8 µM. shares compounds with PrPC surface inh. luminescence viability. 29% of 1,500 active; in the data active = inhibition above about 9.5%
The depositor's hits bear a star; . = no result shown; ! = not active in a repeat. Rows were chosen to be rich in hits. Some 1.2% of all compounds tested hit in one or more screens of this group.

SMILES	BJeLR lethal	PrP UTR inh	PrPC surface inh	PriA SSB inh	3CLpro inhibitor	PrPC confirm	LD9 cytotox
CCCN1CCN(C(=O)C2CCN(c3nnc(C)c4c(C)n(-c5ccc(C)cc5)nc34)CC2)CC1	6	-20	13	1	4	.	.
CC(C)CCNC(=O)C(c1ccc(O)cc1)N(Cc1cccs1)C(=O)C1COc2ccccc2O1 (stereo not given)	-2	7	25*	-1	0	10	3
Cc1cc2cc(CNC(=O)Nc3cccc(Cl)c3)ccc2n1C	-4	-29	35*	60*!	-3	44*	-2
O=C(COC(=O)CSc1ccc2ccccc2c1Br)NC1CC1	1	-9	56*	-7	2	79*	-7
O=C(NNc1ccccc1Br)C(O)(c1cccc(C(F)(F)F)c1)c1cccc(C(F)(F)F)c1	4	-27	30*	-8	4	6	1
O=C(CCc1ccccc1)c1ccc2c(c1)OCCCO2	-3	-79	-5	-84	0	.	.
CCn1cc(Cl)c(C(=O)Nc2ccccc2C(N)=O)n1	-19	-19	54*	45*	1	11	-5
Cc1cc(NC(=O)C(C)Sc2nc(-c3cccs3)nc3ccccc23)no1 (stereo not given)	.	-16	43*	-3	.	102*	-4
COc1ccc(-c2nnc(-c3ccc(Br)o3)o2)cc1OC	-13	-25	60*	-8	-7	76*	-3
CN1C(=O)/C(=C\c2ccc(N(C)C)cc2)OC1=S	-1	-37	-3	-15	-5	.	.
COc1ccc(C2C(=C(O)c3ccc(F)cc3)C(=O)C(=O)N2c2ccccn2)cc1OC (stereo not given)	.	.	.	-13	.	.	.
COc1ccc(C(=O)N2CCN=C2c2ccccc2)cc1OC	0	-11	-4	-15	2	.	.
Cc1cc2cc(CNC(=S)Nc3ccc(OC(F)(F)F)cc3)ccc2n1C	-23	-6	27*	62*	-1	34*	-4
CCCNC(=O)CSc1nc(COc2ccccc2)nc2ccccc12	-3	-24	29*	2	-4	41*	-3
COc1cc(NC(=O)Cn2c(=O)n(CC3CCCO3)c(=O)c3cc(OC)c(OC)cc32)cc(OC)c1 (stereo not given)	6	0	-4	-14	-2	.	.
Cc1ccc2c(c1)-c1ncc(C(=O)c3cc(Br)ccc3O)cc1CO2	0	.	-7	.	2	.	.
c1ccc2cc3[nH]c(CNc4nc(N5CCOCC5)nc5c4ncn5-c4ccsc4)nc3cc2c1	.	.	25*	.	.	38*	13*
O=C(/C=C\c1ccccc1)NCCS(=O)(=O)N1CCN(c2ccccn2)CC1	.	.	.	-3	.	.	.
Cc1cc(SCCC(=O)O)nc2c(C)cccc12	-9	-6	71*	-14	3	69*	4
Cc1noc(NS(=O)(=O)c2ccc(NC(=O)CN(C)c3nc4ccccc4s3)cc2)c1C	.	.	.	6	.	.	.
COc1cccc(NC(=O)CSc2nnc(-c3ccc(=O)n(C)c3)n2C)c1	.	.	.	0	.	.	.
COc1ccccc1CCNC(=O)CSc1ccc(NC(C)=O)nn1	.	.	.	-10	.	.	.
NS(=O)(=O)c1ccc(CCNC(=O)CCCCCn2c(=S)[nH]c3ccc(Br)cc3c2=O)cc1	1	51	25*	8	4	37*	-4
Cc1cc2cc(CNC(=O)c3ccc(S(=O)(=O)N4CCCCC4)cc3)ccc2[nH]1	-10	-2	29*	7	1	12	-5
CCOC(=O)Nc1ccc(-c2csc(Nc3cccnc3)n2)cc1	.	.	.	-21	.	.	.
SMILES	BJeLR lethal	PrP UTR inh	PrPC surface inh	PriA SSB inh	3CLpro inhibitor	PrPC confirm	LD9 cytotox
CC(=O)Nc1ccc(C=NNc2nc3ccccc3[nH]2)cc1	.	.	.	7	.	.	.
COc1ncccc1C(=O)NCc1cccnc1-c1cccs1	.	.	.	1	.	.	.
CN(c1ccc(Cl)cc1)c1cc(=O)n(C)c2ccccc12	6	1	25*	-22	4	20	1
N=C1C(c2nc3ccccc3s2)=C(O)CN1NC(=O)c1c[nH]c2ccccc12	2	-7	26*	-16	-3	34*	6
Cc1cc(SCC(=O)Nc2ccc(SC(F)F)cc2)nc(-c2ccccc2)n1	.	.	.	-9	.	.	.
COc1ccc(S(=O)(=O)NCC2(c3cccs3)CCCC2)c(C)c1	.	.	.	-21	.	.	.
COc1cccc(NC2c3ccccc3C(=O)N2Cc2ccccc2Cl)c1 (stereo not given)	4	-5	29*	-13	7	7	-4
CC(C)(C)NC(=O)N1CCC(CNS(=O)(=O)CCOc2ccccc2)CC1	.	.	.	-5	.	.	.
CCOc1ccc(-n2nc3c(SCCN4CCCC4)nnc(C)c3c2C)cc1	6	-17	55*	3	-4	74*	-3
COc1ccc([N+](=O)[O-])c(S(=O)(=O)c2ccccc2)n1	4	.	52*	-13	0	-4	95*
Cc1c(C(=O)c2ccccc2C(=O)O)sc2ccccc12	6	-13	33*	-2	3	54*	-6
CCCCNC1=CC(=O)C(=O)c2ccccc21	11	-32	-32	-12	4	.	.
O=C(Nc1nc(-c2ccccn2)cs1)c1ccc(C(F)(F)F)cc1	.	.	.	31	.	.	.
COc1cccc(CSc2nc(CC(=O)NCCC3=CCCCC3)cc(=O)[nH]2)c1	.	.	.	-12	.	.	.
COC(=O)C1=C(C(=O)OC)[C@@]2([C@@H](Cc3ccc(C)cc3)Nc3ccccc3)C=C[C@@H]1O2	.	.	67*	.	.	14	98*
Cc1cc(C)c(S(=O)(=O)NCc2ccc3c(c2)cc(C)n3C)c(C)c1	-6	4	39*	26	-1	43*	-2
CCn1ccc(C(=O)N=c2sc3cc(C)c(C)cc3n2CCOC)n1	.	.	.	-9	.	.	.
CSC[C@@](C)(O)CNC(=O)CCc1c(C)noc1C	.	.	.	-9	.	.	.
CC(C)Cc1nc(Nc2ccccc2C#N)c2nnn(Cc3ccccc3)c2n1	-10	-44	29*	-9	6	13	0
CN(C)CCCN(C(=O)c1ccno1)c1nc2ccc(F)cc2s1	.	.	.	6	.	.	.
CC(C)CC(=O)/C=C/n1c(=S)oc2ccccc21	4	-7	4	-1	0	.	.

Screens (PubChem)
